Some test systems named below: SK-MEL-2 melanoma; EKVX NSCLC; SN12C renal; UO-31 renal; TK-10 renal; ACHN renal; CAKI-1 renal; A498 renal; CCRF-CEM leukemia; MOLT-4 leukemia.
Assay in all cases: NCI-60 one-dose screen, 48 h (100 = growth as untreated, 0 = no growth, -100 = all killed)
What all share (conditions): 10 µM unless noted

The panel holds about 83,000 compounds, 20% with a hit somewhere; the sample as a whole holds those more often.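 In brief: 96-well plates, 48 h treatment, single concentration, percent growth endpoint.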 Unmarked numbers belong to inactive results. Calls of active or inactive are those of the source. The calls were made as follows: active = growth percent below 10; inactive = the rest.

On to `CCOC(=O)C1=C(N)N(c2ccccc2)C2=C(C(=O)CC(C)(C)C2)C1c1ccccc1Cl` (stereo not given), for which the growth with SK-MEL-2 melanoma was 57.7%; in the experiment on EKVX NSCLC, 74.6%; in the experiment with SN12C renal it was 75%; in the experiment on UO-31 renal it was 55.3%; in the experiment on TK-10 renal, 100%; in the experiment on ACHN renal it was 69.2%. In addition, the growth with CAKI-1 renal was 46.7%; in the experiment with A498 renal it was 99.4%; in the experiment with CCRF-CEM leukemia, 48.4%; in the experiment on MOLT-4 leukemia it was 25.8%.

In the case of `CC12CC[C@@H]3[C@]4(C)COC(c5cn[nH]c5-c5cccc(Cl)c5)O[C@@H]4CC[C@@]3(C)[C@@H]1CC(C1=CCOC1=O)O2` (stereo not given in full), the growth was 42.4% with SK-MEL-2 melanoma; 26% in the experiment on EKVX NSCLC; 47.9% in the experiment on SN12C renal; 16.4% with UO-31 renal; 45.9% in the experiment with TK-10 renal; 31.3% in the experiment with ACHN renal. Moreover, the growth is 45.6% with CAKI-1 renal, 73.6% in the experiment with A498 renal, 25.5% in the experiment with CCRF-CEM leukemia and 12.4% in the experiment on MOLT-4 leukemia.

In the case of `Cn1cc(-c2cc(N)n3nc(-c4c[nH]c5ccccc45)cc3n2)c2cc(Br)cnc21`, the growth is -72.6% (active) in the experiment with SK-MEL-2 melanoma; -60.4% (active) in the experiment on EKVX NSCLC; -81.5% (active) in the experiment on SN12C renal; -42.1% (active) in the experiment on UO-31 renal; -58.2% (active) with TK-10 renal; -74.6% (active) in the experiment on ACHN renal. The growth in the experiment on CAKI-1 renal was -36% (active); in the experiment with A498 renal, -28.6% (active); with CCRF-CEM leukemia, -36.2% (active); in the experiment with MOLT-4 leukemia it was -52% (active).

As to `CN(C)c1nc(NCCNS(=O)(=O)c2ccc(C(=O)/C=C/c3ccc(Cl)cc3)cc2)nc(Nc2ccc(F)cc2)n1`, the growth in the experiment with SK-MEL-2 melanoma was -56.5% (active); in the experiment on EKVX NSCLC it was 2.04% (active); with SN12C renal, -97.7% (active); in the experiment on UO-31 renal, 5.91% (active); in the experiment on TK-10 renal, -16.9% (active); in the experiment with ACHN renal, -24.9% (active). The growth is -23.3% (active) in the experiment on CAKI-1 renal, 9.56% (active) with A498 renal, 5.38% (active) in the experiment with CCRF-CEM leukemia and -12.2% (active) in the experiment on MOLT-4 leukemia.

For `COc1cc(/C=C2\C(=N)N=C(SCc3nc4ccccc4[nH]3)NC2=O)ccc1O`, the growth is 105% in the experiment with SK-MEL-2 melanoma; 101% with EKVX NSCLC; 103% in the experiment on SN12C renal; 64.2% in the experiment on UO-31 renal; 155% in the experiment with TK-10 renal; 98.1% with ACHN renal. Also, the growth in the experiment with CAKI-1 renal was 86%; with A498 renal, 113%; in the experiment on CCRF-CEM leukemia, 99.4%; with MOLT-4 leukemia, 99.2%.

`CC1[C@H]2[C@H](C[C@H]3[C@@H]4CC=C5c6sc(Nc7ccccc7F)nc6CC[C@]5(C)[C@H]4CC[C@@]32C)O[C@]12CC[C@@H](C)CO2` (stereo not given in full): the growth with SK-MEL-2 melanoma is -83% (active); in the experiment with EKVX NSCLC, -52.5% (active); with SN12C renal, -69.4% (active); with UO-31 renal, -93.1% (active); with TK-10 renal, -60.2% (active); in the experiment with ACHN renal, -75.4% (active). In addition, the growth in the experiment with CAKI-1 renal is -82.2% (active); in the experiment with A498 renal, 17.5%; in the experiment with CCRF-CEM leukemia it was -21.5% (active); with MOLT-4 leukemia, -16.2% (active).

For `C=C1CC[C@@H]2[C@]3(C)COC(c4cn[nH]c4-c4ccc(C)cc4)O[C@@H]3CC[C@@]2(C)[C@@H]1C/C=C1/C(=O)OCC1O` (stereo not given in full), the growth in the experiment on SK-MEL-2 melanoma is 51.4%; with EKVX NSCLC it was 12.9%; in the experiment on SN12C renal, 7.06% (active); in the experiment on UO-31 renal, 4.54% (active); in the experiment with TK-10 renal, 49%; in the experiment with ACHN renal, -53.5% (active). Moreover, the growth in the experiment on CAKI-1 renal is 50.3%; in the experiment with A498 renal, 133%; in the experiment with CCRF-CEM leukemia, -17.8% (active); with MOLT-4 leukemia it was 13.9%.

As to `O=C(N/N=C/c1ccc(-c2ccc(O)cc2)s1)c1[nH]c2ccc(Br)cc2c1-c1ccccc1`, the growth in the experiment with SK-MEL-2 melanoma was -4.17% (active); in the experiment on EKVX NSCLC, 12.3%; in the experiment with SN12C renal it was 4.89% (active); in the experiment with UO-31 renal it was 15.2%; with TK-10 renal, 22.2%; in the experiment with ACHN renal, -2.55% (active). For the same molecule, the growth was 37.2% in the experiment on CAKI-1 renal, -8.65% (active) with A498 renal, -8.51% (active) in the experiment with CCRF-CEM leukemia and -13.3% (active) in the experiment on MOLT-4 leukemia.

Consider `COc1cccc(/C=C/c2nc3ccccc3c(=O)n2CC(=O)Nc2ccc(Cl)cc2)c1`, for which the growth in the experiment on SK-MEL-2 melanoma was 111%; with EKVX NSCLC, 109%; with SN12C renal, 39.2%; in the experiment on UO-31 renal, 16%; in the experiment on TK-10 renal it was 32.2%; with ACHN renal, -1.49% (active). Moreover, the growth in the experiment with CAKI-1 renal was 60.5%; in the experiment on A498 renal, 25.1%; in the experiment with CCRF-CEM leukemia, 86.1%; in the experiment with MOLT-4 leukemia, 90.6%.

For the molecule `N/C(=N\c1nc2ccccc2s1)NC(=O)Nc1ccccc1Br`, the growth in the experiment on SK-MEL-2 melanoma was -0.501% (active); in the experiment with EKVX NSCLC, 27.1%; in the experiment with SN12C renal, -39.3% (active); in the experiment with UO-31 renal it was 11.3%; with TK-10 renal, -15.6% (active); with ACHN renal it was -39.3% (active). Also, the growth in the experiment on CAKI-1 renal is -17.4% (active); with A498 renal, 26.2%; in the experiment with CCRF-CEM leukemia, 12.6%; with MOLT-4 leukemia, 21.5%.

Regarding `COc1cc2oc(-c3cccc(C(=O)Nc4ccc(Cl)cc4)c3)cc(=O)c2c(OCC(=O)N[C@@H](Cc2ccccc2)C(=O)O)c1OC`, the growth with SK-MEL-2 melanoma was 116%; with EKVX NSCLC, 107%; in the experiment on SN12C renal it was 105%; with UO-31 renal, 90.8%; in the experiment with TK-10 renal, 134%; in the experiment with ACHN renal it was 97.2%. Besides, the growth was 91.2% with CAKI-1 renal, 102% with A498 renal, 98.9% with CCRF-CEM leukemia and 110% in the experiment on MOLT-4 leukemia.

With `CC1=C(C(=O)OC(C)C)C(c2cccc(O)c2)NC(=S)N1` (stereo not given), the growth was 111% with SK-MEL-2 melanoma; 99.6% in the experiment with EKVX NSCLC; 102% in the experiment on SN12C renal; 92% in the experiment with UO-31 renal; 104% with TK-10 renal; 98.1% in the experiment with ACHN renal. Moreover, the growth in the experiment with CAKI-1 renal is 89.9%; in the experiment with A498 renal it was 125%; with CCRF-CEM leukemia, 98.6%; with MOLT-4 leukemia, 96.1%.

For `COc1cc(CNC(=O)/C=C/c2ccc3c(c2)OCO3)ccc1OCc1cn(-c2ccc([N+](=O)[O-])cc2)nn1`, the growth is 118% in the experiment on SK-MEL-2 melanoma; 71.5% in the experiment on EKVX NSCLC; 82.6% in the experiment with SN12C renal; 78.2% in the experiment with UO-31 renal; 106% in the experiment with TK-10 renal; 90.5% with ACHN renal. Further, the growth is 64.3% in the experiment on CAKI-1 renal, 113% in the experiment on A498 renal, 99.5% in the experiment with CCRF-CEM leukemia and 72.4% in the experiment with MOLT-4 leukemia.

Values taken from PubChem BioAssay (NCI).
